The values below come from PubChem BioAssay (NCI).

Structures are written as SMILES. Compounds without any hit were thinned out: in the full panel of roughly 83,000, 20% have a hit.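 Negative percent growth values reflect cell death: -40 means 40% of the cells present at the start died, and -100 means all died.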 Values without a mark were called inactive. Active and inactive are the calls of the source. The calls were made as follows: active = growth percent below 10; inactive = the rest.

Test systems include NCI-H23 lung; NCI-H226 lung; NCI-H322M lung; HOP-62 NSCLC; NCI-H460 lung; HOP-92 NSCLC; NCI-H522 lung; A549/ATCC NSCLC; 786-0 renal; COLO 205 colon; DU-145 prostate; K-562 leukemia; MALME-3M melanoma; MDA-MB-231 breast; RXF 393 renal; SF-268 CNS; SF-295 CNS; SF-539 CNS; UACC-257 melanoma; M14 melanoma.
Holding throughout (assay): NCI-60 one-dose screen, 48 h (100 = growth as untreated, 0 = no growth, -100 = all killed)
Common to all, as to conditions: 10 µM unless noted

Consider `CCCCn1c(-c2ccc(C(=O)O/N=C(\N)c3ccc(OC)cc3)cc2)nc(-c2ccccc2)c1-c1ccccc1`, for which the growth in the experiment with NCI-H23 lung was -41.9% (active); in the experiment with NCI-H226 lung, 69.5%; in the experiment with NCI-H322M lung it was 62.3%; with HOP-62 NSCLC, 11.7%; with NCI-H460 lung it was -32.3% (active); in the experiment with HOP-92 NSCLC it was -68.7% (active). For the same compound, the growth is -63.2% (active) with NCI-H522 lung; -31.7% (active) in the experiment on A549/ATCC NSCLC; -63.9% (active) with 786-0 renal; 0.164% (active) in the experiment with COLO 205 colon; -93.4% (active) in the experiment with DU-145 prostate; -41% (active) in the experiment with K-562 leukemia. Further, the growth is -51.7% (active) in the experiment on MALME-3M melanoma; -6.79% (active) in the experiment with MDA-MB-231 breast; -49.8% (active) with RXF 393 renal; 9.12% (active) with SF-268 CNS; -40.8% (active) in the experiment on SF-295 CNS; -77.6% (active) with SF-539 CNS. Further, the growth was 43.7% in the experiment with UACC-257 melanoma and 51.3% with M14 melanoma.

Regarding `C#Cc1cccc(NC(=O)c2ccc(NC(=O)C=C)cc2)c1`, the growth in the experiment on NCI-H23 lung is 99.1% [8.25 µM]; in the experiment on NCI-H226 lung, 88.1% [8.25 µM]; with NCI-H322M lung, 84.4% [8.25 µM]; with HOP-62 NSCLC, 95.2% [8.25 µM]; in the experiment with NCI-H460 lung, 94.5% [8.25 µM]; in the experiment on HOP-92 NSCLC it was 90% [8.25 µM]. Further, the growth in the experiment on NCI-H522 lung was 45.4% [8.25 µM]; in the experiment with A549/ATCC NSCLC, 69.6% [8.25 µM]; in the experiment with 786-0 renal it was 56.5% [8.25 µM]; in the experiment with COLO 205 colon, 115% [8.25 µM]; in the experiment with DU-145 prostate, 58.9% [8.25 µM]; in the experiment on K-562 leukemia it was 71% [8.25 µM]. Also, the growth in the experiment with MALME-3M melanoma was 85.2% [8.25 µM]; with MDA-MB-231 breast, 90% [8.25 µM]; with RXF 393 renal, 58.7% [8.25 µM]; with SF-268 CNS, 79.3% [8.25 µM]; in the experiment on SF-295 CNS, 102% [8.25 µM]; in the experiment with SF-539 CNS, 75.6% [8.25 µM]. Also, the growth in the experiment on UACC-257 melanoma was 69.9% [8.25 µM]; in the experiment on M14 melanoma it was 86.3% [8.25 µM].

Consider `Cc1cccc2c(=O)c3c(sc12)c(NCc1ccccc1)nc1ccccc13`, for which the growth in the experiment with NCI-H23 lung was 84.5%; in the experiment on NCI-H226 lung, 76.3%; in the experiment on NCI-H322M lung, 89.9%; with HOP-62 NSCLC, 87.5%; in the experiment with NCI-H460 lung it was 54.8%; in the experiment on HOP-92 NSCLC, 111%. Further, the growth with NCI-H522 lung was 81.6%; in the experiment on A549/ATCC NSCLC, 92%; in the experiment on 786-0 renal, 100%; with COLO 205 colon it was 87.2%; with DU-145 prostate, 102%; in the experiment on K-562 leukemia, 101%. Further, the growth with MALME-3M melanoma is 110%; with MDA-MB-231 breast it was 89.4%; with RXF 393 renal, 107%; with SF-268 CNS, 107%; with SF-295 CNS it was 98.9%; in the experiment with SF-539 CNS, 102%. The growth in the experiment with UACC-257 melanoma was 104%; in the experiment on M14 melanoma, 103%.

`Cc1nc2cnc(N)c(C#Cc3cncc(C(=O)Nc4ccc(CN5CCN(C)CC5)c(C(F)(F)F)c4)c3)c2nc1C`: the growth in the experiment on NCI-H23 lung is -9.47% (active); with NCI-H226 lung, 3.74% (active); in the experiment with NCI-H322M lung, -5.35% (active); in the experiment with HOP-62 NSCLC it was 11.9%; in the experiment on NCI-H460 lung, 4.26% (active); with HOP-92 NSCLC, -39% (active). Further, the growth was 4.74% (active) in the experiment on NCI-H522 lung; 2.19% (active) with A549/ATCC NSCLC; 35% in the experiment with 786-0 renal; -17.5% (active) in the experiment with COLO 205 colon; 8.22% (active) with DU-145 prostate; 7.33% (active) in the experiment with K-562 leukemia. For the same compound, the growth with MALME-3M melanoma is -40.5% (active); in the experiment with MDA-MB-231 breast, -12.3% (active); in the experiment on RXF 393 renal, -68.3% (active); in the experiment with SF-268 CNS, 8% (active); in the experiment on SF-295 CNS it was 36%; in the experiment on SF-539 CNS, -23.3% (active). In addition, the figures for the growth in the experiment with UACC-257 melanoma and with M14 melanoma were -25.8% (active) and -55.6% (active), respectively.

For the compound `Cc1cccc(NCc2cn(-c3ccc(C(=O)O)cc3)nc2-c2ccc(C(=O)O)cc2)n1`, the growth in the experiment on NCI-H23 lung is 110%; in the experiment with NCI-H226 lung it was 99.8%; in the experiment with NCI-H322M lung it was 105%; with HOP-62 NSCLC, 104%; with NCI-H460 lung, 104%; in the experiment with HOP-92 NSCLC, 105%. Besides, the growth in the experiment with NCI-H522 lung is 95.8%; in the experiment on A549/ATCC NSCLC, 104%; in the experiment with 786-0 renal, 102%; in the experiment on COLO 205 colon, 111%; in the experiment on DU-145 prostate, 103%; with K-562 leukemia, 96.8%. Besides, the growth in the experiment on MALME-3M melanoma is 96.5%; in the experiment on MDA-MB-231 breast it was 95.2%; in the experiment on RXF 393 renal, 115%; in the experiment with SF-268 CNS it was 96.2%; in the experiment on SF-295 CNS, 102%; in the experiment on SF-539 CNS it was 98.5%. For the same compound, the figures for the growth with UACC-257 melanoma and in the experiment with M14 melanoma were 109% and 110%, respectively.

With `Oc1ccc(C#CCOc2ccccc2)cc1CNCCN(Cc1ccccn1)Cc1ccccn1`, the growth with NCI-H23 lung is 16.7%; with NCI-H226 lung it was 8.23% (active); with NCI-H322M lung, 13.6%; in the experiment on HOP-62 NSCLC it was 13.3%; in the experiment on NCI-H460 lung it was 5.58% (active); in the experiment on HOP-92 NSCLC, 42.5%. Moreover, the growth was 9.5% (active) with NCI-H522 lung; 8.12% (active) in the experiment on A549/ATCC NSCLC; 5.55% (active) with 786-0 renal; 13% in the experiment on COLO 205 colon; 28.6% in the experiment on DU-145 prostate; 8.65% (active) with K-562 leukemia. Also, the growth in the experiment with MALME-3M melanoma was 25.2%; with MDA-MB-231 breast, 47%; in the experiment with RXF 393 renal, 16%; with SF-268 CNS it was 13%; in the experiment on SF-295 CNS, 4.52% (active); in the experiment on SF-539 CNS, 11.3%. The growth is 15.4% in the experiment with UACC-257 melanoma and 6.22% (active) with M14 melanoma.

Take `Cc1ccc(C2CC(c3ccc(Nc4ccnc5cc(Cl)ccc45)cc3)=NN2C=O)cc1` (stereo not given): the growth is 60.3% in the experiment on NCI-H23 lung; 85.1% with NCI-H226 lung; 87.8% in the experiment on NCI-H322M lung; 72.5% with HOP-62 NSCLC; 69.8% in the experiment on NCI-H460 lung; 61.5% with HOP-92 NSCLC. Further, the growth in the experiment with NCI-H522 lung is 50.1%; in the experiment with A549/ATCC NSCLC, 50.2%; in the experiment on 786-0 renal, 64%; in the experiment on COLO 205 colon it was 64.9%; in the experiment with DU-145 prostate, 68.4%; in the experiment on K-562 leukemia, 16.2%. For the same compound, the growth in the experiment on MALME-3M melanoma was 46.5%; with MDA-MB-231 breast, 66.2%; with RXF 393 renal it was 61.7%; with SF-268 CNS it was 48.5%; with SF-295 CNS it was 31.2%; with SF-539 CNS, 91%. Also, the figures for the growth in the experiment with UACC-257 melanoma and in the experiment with M14 melanoma were 79.8% and 45.8%, respectively.
